Drawing on PubChem BioAssay (EPA / NIEHS), this text covers outcome and AC50 for 40 molecules.

Molecules are shown by their SMILES. Where “and” joins values, the source holds several entries; their conditions need not be identical. Identical values can stand only once. Calls of active or inactive are those of the source. The calls were made as follows: active = hit-call score of the fitted dose curve at least 0.9, where 1 is the maximum; inactive = score below 0.9.

Read-out in this experiment: Intercellular Adhesion Molecule 1 (ICAM1), ICAM1 (gene 3383)
The experiment is described as follows: BSK_KF3CT_ICAM1: BioMAP Diversity Plus: KF3CT Assay for Intercellular Adhesion Molecule 1 (ICAM1) Biomarker Activity (AID 2283067). Conditions: primary human keratinocytes with fibroblasts; actives raise or lower the signal. As to the method: BSK_KF3CT is a cell-based, multiplexed-readout assay that uses keratinocytes and foreskin fibroblasts, a human skin primary cell co-culture, with measurements taken at 24 hours after chemical dosing in a 96-well plate.BSK_KF3CT_ICAM1 is an assay component measured in the BSK_KF3CT assay. It measures ICAM-1 antibody related to regulation of gene expression using ELISA technology.Data from the assay component BSK_KF3CT_ICAM1 was analyzed into 1 assay endpoint. This assay endpoint, BSK_KF3CT_ICAM1, was analyzed with bidirectional fitting relative to DMSO as the negative control and baseline of activity. Using a type of binding reporter, gain or loss-of-signal activity can be used to understand changes in the signaling as they relate to the gene ICAM1. Furthermore, this assay endpoint can be referred to as a primary readout, because this assay has produced multiple assay endpoints where this one serves a signaling function. To generalize the intended target to other relatable targets, this assay endpoint is annotated to the cell adhesion molecules intended target family, where the subfamily is Immunoglobulin CAM.
The levels of cell surface (or secreted, indicated by the prefix "s") biomarker endpoints were measured by ELISA. Overt cytotoxicity to cells in confluent adherent cultures (all systems other than the BT system) was assessed by measuring total protein levels using sulforhodamine B (SRB) staining in parallel cultures at the time of biomarker measurements, indicated as SRB endpoints. For proliferation assays for adherent cell types, individual cell types are cultured at sub-confluence and relative cell numbers quantified by SRB staining at time points optimized for each system (48 h: 3C and CASM3C systems; 72 h: BT and HDF3CGF systems; 96 h: SAg system). SRB was performed by staining cells with 0.1% SRB after fixation with 10% TCA and reading wells at 560 nm.Viability and proliferation of PBMC (T cells) was quantified by Alamar Blue reduction for the SAg and BT systems. For PBMC viability (referred to as PBMC Cytotoxicity within the assay endpoint names), cells were plated (75,000/well in a 96-well plate) and then chemical samples added for 1 h before addition of activators, SEB and TSST-1 (20 ng/mL final concentration each). Cells were incubated for 90 h. Then, Alamar Blue (20 uL/well) (Invitrogen, Cat DAL1100) was added for 6 h, and the plates were read with a fluorescence microplate reader at 546/580 nm (excitation/emission). For PBMC proliferation, cells were plated and activated as above but incubated for only 16 h prior to addition of Alamar Blue. Plates were read after 6 h.
`COP(=O)(O)OC`: the result was inactive. The same measure, in the same setting: as for `CCN(CC)c1ccccc1`, the entry is “inactive”.

The term AC50 denotes the midpoint of the concentration-response curve, whichever way the signal moves. Consider `O=c1ssc(Cl)c1Cl`, for which the AC50 was 5.46 µM (active).

Take `O=C(O)C=CC(F)(C(F)(F)F)C(F)(F)F`: the result was inactive.

Regarding `COP(=O)(CCC(=O)NCO)OC`, the outcome was inactive. Regarding `CC(O)C(F)(F)C(F)(F)F` (stereo not given), the outcome was inactive. The same measure, in the same setting: as for `CCCCC(CC)COP(=O)(Oc1ccccc1)Oc1ccccc1` (stereo not given), the entry is “inactive”; as for `Nc1ccc(Cl)cc1`, “inactive”. In the case of `c1nc[nH]n1`, the outcome was inactive. Take `FC(F)(F)C(F)(C(F)(F)F)C(F)(F)C(F)(F)CC1CO1` (stereo not given): the outcome was inactive. Turning to `NC(=O)C(F)(F)C(F)(F)F`, the result was inactive.

On to `O=[N+]([O-])c1ccccc1`, for which the result was inactive. `CSC(C)(C)C=NO`: the result was inactive.

With `COP(N)(=S)OC`, the result was inactive.

Regarding `CCOP(=S)(OCC)SCS(=O)(=O)CC`, the result was inactive. As for `COC(=O)C(F)(F)C(F)(F)OC(F)(C(F)(F)F)C(F)(F)OC(F)=C(F)F` (stereo not given), the result was inactive. For `O=P(OCC(Br)CBr)(OCC(Br)CBr)OCC(Br)CBr` (stereo not given), the result was inactive. Consider `CCC1(c2ccccc2)C(=O)N=C(O)NC1=O` (stereo not given), for which the result was inactive. Take `ClC(Cl)c1ccccc1`: the result was inactive. With `O=C(O)C(F)(OC(F)(F)C(F)(F)C(F)(F)F)C(F)(F)F` (stereo not given), the outcome was inactive. On to `O=C(O)C1C(C(=O)O)C2(Cl)C(Cl)=C(Cl)C1(Cl)C2(Cl)Cl` (stereo not given), for which the result was inactive.

For the molecule `ClC(Cl)=C(c1ccc(Cl)cc1)c1ccccc1Cl`, the AC50 is 5.72 µM (active). In the case of `N#Cc1cc([N+](=O)[O-])ccc1N`, the result was inactive. For the molecule `CCCCCCCc1ccc(O)cc1`, the AC50 was 33.3 µM (active). Consider `CCOP(=S)(S)OCC`, for which the outcome was inactive. For the molecule `CCOP(=S)(Oc1ccc([N+](=O)[O-])cc1)c1ccccc1` (stereo not given), the outcome was inactive. In the case of `OCC(F)(F)OC(F)(F)C(F)(F)OC(F)(F)C(F)(F)OC(F)(F)F`, the AC50 is 48.3 µM (active) and 46.3 µM (active). In the case of `OCC1CO1` (stereo not given), the result was inactive.

For the molecule `c1ccc(OP(Oc2ccccc2)Oc2ccccc2)cc1`, the outcome was inactive.

Turning to `O=S1(=O)OCC2C(CO1)C1(Cl)C(Cl)=C(Cl)C2(Cl)C1(Cl)Cl` (stereo not given), the result was inactive. On to `Cc1ccc([N+](=O)[O-])cc1C`, for which the result was inactive. The same measure, in the same setting: under `Cc1ccc2c(c1N)C(=O)c1ccccc1C2=O` stands “inactive”. For the molecule `C=CC(=O)OCC(CC)(COC(=O)C=C)COC(=O)C=C`, the AC50 is 2.16 µM (active). For `O=S(=O)(F)C(F)(F)C(F)(F)C(F)(F)C(F)(F)C(F)(F)C(F)(F)C(F)(F)C(F)(F)F`, the outcome was inactive. Take `CC(C)Nc1ccc(Nc2ccccc2)cc1`: the AC50 was 20 µM (active). Regarding `COCCOCCO`, the outcome was inactive. On the same count and under the same terms, as for `CCCCC(CC)COC(=O)c1c(Br)c(Br)c(Br)c(Br)c1C(=O)OCC(CC)CCCC` (stereo not given), the entry is “inactive”; as for `c1ccc2c(c1)Nc1ccccc1S2`, “inactive”. For the molecule `Cc1ccc(N)cc1N`, the outcome was inactive.

`CCOP(=S)(NC(C)C)Oc1ccccc1C(=O)OC(C)C` (stereo not given): the outcome was inactive.
